A number with no mark means an inactive call. Inconclusive results are not listed. The source made the active and inactive calls. The call rests on the fitted dose curve; in most records, active means well fitted curve in the direction sought with a large enough effect in the repeat runs; inconclusive means weak or mixed curves; inactive means no such curve, though single readings can be large; an effect the other way counts as inactive or inconclusive.

Experimental findings from PubChem BioAssay (Tox21) are described below.

Assay [1] in a line: qHTS RealTime-Glo MT Cell Viability Assay in HEK293 cells - 32 hour (AID 1224868). Further: top concentration of the series differs between compounds; nearly all actives have a fitted effect of over 50% in size. In a few lines:
(§1)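 Viability tracked continuously by luminescence as live cells reduce a prosubstrate for NanoLuc; HEK293 cells preincubated 5 h, compound-treated at 37 C, and read at 0, 8, 16, 24, 32 and 40 h.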
In general terms: Quantitative high-throughput screening tests each substance at several concentrations.

Assay [2] can be described thus: A CellTox Green Cytotoxicity Assay to monitor cytotoxicity in HEK293 cells - 0 hour (AID 1224869). Further: nearly all actives have a fitted effect of over 50% in size. In a few lines:
(§2)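 Fluorescence intensity, read at 0, 8, 16, 24, 32 and 40 h of compound treatment, reflected dye binding to DNA of dead HEK293 cells; compounds (23 nL, DMSO) were added 5 h after plating cells with reagent.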

Assay [3] can be described thus: qHTS RealTime-Glo MT Cell Viability Assay in HepG2 cells - 40 hour (AID 1224870). Further: nearly all actives have a fitted effect of over 50% in size. In a few lines:
(§3)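 HepG2 cells mixed with RealTime-Glo MT reagents (NanoLuc plus cell-permeant prosubstrate) were seeded at 600 cells/well, incubated 5 h at 37 C/5% CO2, then pinned with compounds in DMSO; nonlytic luminescence tracked viability during 40 h treatment.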

Assay [4] in a line: A CellTox Green Cytotoxicity Assay to monitor cytotoxicity in HEK293 cells - 40 hour (AID 1224871). Further: nearly all actives have a fitted effect of over 45% in size. In a few lines: as §2
A short description of assay [5]: qHTS RealTime-Glo MT Cell Viability Assay in HEK293 cells - 16 hour (AID 1224872). Further: top concentration of the series differs between compounds; nearly all actives have a fitted effect of over 50% in size. A digest of the protocol: as §1
Assay [6] can be described thus: qHTS RealTime-Glo MT Cell Viability Assay in HepG2 cells - 8 hour (AID 1224873). Further: nearly all actives have a fitted effect of over 55% in size. In a few lines:
as §3

Assay [7] can be described thus: qHTS RealTime-Glo MT Cell Viability Assay in HEK293 cells - 40 hour (AID 1224874). Further: nearly all actives have a fitted effect of over 50% in size. The note with it: RealTime-Glo luminescence, hits give low values. A digest of the protocol:
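Viable HEK293 cells reduce a cell-permeant prosubstrate; the product diffuses out and is consumed by NanoLuc in the medium to give light. Compounds went in after a 5 h incubation and plates were read over the treatment course.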

The nature of assay [8]: A CellTox Green Cytotoxicity Assay to monitor cytotoxicity in HEK293 cells - 24 hour (AID 1224875). Further: series mostly up to about 77 µM; nearly all actives have a fitted effect of over 45% in size. In a few lines: as §2
The nature of assay [9]: A CellTox Green Cytotoxicity Assay to monitor cytotoxicity in HepG2 cells - 16 hour (AID 1224876). Further: nearly all actives have a fitted effect of over 45% in size. Further: potency means the concentration at half of the fitted maximal effect. In a few lines: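 Using 1536-well format, dye-containing HepG2 suspension was seeded, allowed 5 h at 37 C/5% CO2, dosed by pintool with compounds, positive and negative controls, and imaged for fluorescence across 40 h.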
Assay [10] in a line: qHTS RealTime-Glo MT Cell Viability Assay in HepG2 cells - 32 hour (AID 1224877). Further: nearly all actives have a fitted effect of over 55% in size. A digest of the protocol:
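Viability was tracked continuously by NanoLuc luminescence from prosubstrate reduced by living HepG2 cells, at successive time points over 40 h of compound exposure. Cells with reagent were preincubated 5 h at 37 °C before compound addition.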
On the % scale 0 is the no-effect control and ±100 the full control effect.

With `CCOC(=O)CN1CCCC1=O`, the outcome in assay [1], in [2], in [3], in assay [5], in assay [6] and in assay [10] was inactive. The Potency result in assay [4], in assay [8] and in assay [9] was “inactive” throughout. The max response in assay [7] was 0.653%.
For `C=CCN1CCc2nc(N)sc2CC1`, the compound was called inactive in assay [1], in [2], in assay [3], in [5], in assay [6] and in assay [10]. Further, the Potency entry in assay [4], in [8] and in assay [9] was “inactive” throughout. Also, the max response in [7] was 7.02%.
Turning to `COc1cc(NS(=O)(=O)c2ccc(N)cc2)ncn1`, the compound was called inactive in assay [1], in assay [2], in [3], in assay [5], in assay [6] and in assay [10]. Also, the Potency entry in assay [4], in [8] and in assay [9] was “inactive” throughout. In [7], the max response was 7.65%.
As for `CCCC[O][Al]([O]CCCC)[O]CCCC`, the compound was classed as inactive in assay [1], in assay [2], in [3], in [5], in [6] and in assay [10]. The Potency entry in [4], in assay [8] and in assay [9] was “inactive” throughout. For the same compound, the max response in [7] was 2.78%.
Turning to `C=CCN(CC=C)CC=C`, the outcome in [1], in assay [2], in assay [3], in [5], in assay [6] and in [10] was inactive. Moreover, the Potency result in assay [4], in assay [8] and in assay [9] was “inactive” throughout. For the same compound, the max response in [7] was 12.2%.
As for `Cc1ccc(O)c([N+](=O)[O-])c1`, the outcome in [1], in assay [2], in assay [3], in assay [5], in assay [6] and in assay [10] was inactive. The Potency result in assay [4], in assay [8] and in assay [9] was “inactive” throughout. Moreover, the max response in assay [7] was -15.2%.
Turning to `CCCCCCCCCCCCCCCCN(C)C`, the activity change, negative = cytotoxic in assay [1] was 5.99% [at 6.97 µM]; in assay [3], -1.15% [at 6.97 µM]; in [10], -0.525% [at 6.97 µM]. Further, in assay [2], the cytotoxicity is 1.73% [at 6.97 µM]. Moreover, the cytotoxicity increase in [4] is 4.91% [at 6.97 µM]; in [9], 1.82% [at 6.97 µM]. Also, in assay [5], the activity change, negative = cytotoxicity is 5.86% [at 6.97 µM]. The viability change, negative = cytotoxic in assay [6] is 3.36% [at 6.97 µM]. In addition, the max response in assay [7] was 4.91%. For the same compound, the activity change in [8] is 2.54% [at 6.97 µM, hits give high values].
With `O=C1CC2(CCCC2)CC(=O)N1CCNCC1COc2ccccc2O1` (stereo not given), the compound was called inactive in assay [1], in [2], in assay [3], in assay [5], in [6] and in assay [10]. Besides, the Potency entry in assay [4], in assay [8] and in [9] was “inactive” each time. Also, in assay [7], the max response is -2.45%.
With `Cc1cc(O)c(Cl)cc1C`, the result in assay [1], in [2], in [3], in assay [5], in assay [6] and in assay [10] was inactive. The Potency result in assay [4] and in assay [8] was “inactive” each time. In assay [7], the max response was -1.07%. For the same compound, in assay [9], the Potency is 49 µM (active).
For `NC[C@H]1O[C@H](O[C@H]2[C@H](O)[C@@H](O[C@H]3O[C@H](CO)[C@@H](O)[C@H](N)[C@H]3O)[C@H](N)C[C@@H]2N)[C@H](N)[C@@H](O)[C@@H]1O`, the activity change, negative = cytotoxic is 4.09% [at 15.8 µM] in assay [1], 0.593% [at 15.8 µM] in [3] and 3.63% [at 15.8 µM] in assay [10]. The cytotoxicity in assay [2] is -1.07% [at 15.8 µM]. The cytotoxicity increase in assay [4] is -1.49% [at 15.8 µM]; in assay [9], 0.586% [at 15.8 µM]. In addition, the activity change, negative = cytotoxicity in assay [5] is 6.75% [at 15.8 µM]. For the same compound, the viability change, negative = cytotoxic in assay [6] is 4% [at 15.8 µM]. In assay [7], the max response was 5.23%. Also, the activity change in [8] was 0.657% [at 15.8 µM, hits give high values].
Turning to `CCCC(=O)OC`, the outcome in assay [1], in assay [2], in [3], in assay [5], in assay [6] and in assay [10] was inactive. The Potency result in assay [4], in [8] and in [9] was “inactive” each time. Further, in assay [7], the max response was -2.73%.
On to `CCCc1ncc(C(=O)O)s1`, for which the compound was called inactive in [1], in assay [2], in [3], in [5], in assay [6] and in assay [10]. The Potency entry in assay [4], in assay [8] and in [9] was “inactive” each time. In addition, in assay [7], the max response is 0.25%.
As to `C[C@@H]1CC[C@@]2(OC1)O[C@H]1C[C@H]3[C@@H]4CC[C@H]5C[C@@H](O)CC[C@]5(C)[C@H]4CC(=O)[C@]3(C)[C@H]1[C@@H]2C`, the values for the activity change, negative = cytotoxic in assay [1], in assay [3] and in assay [10] were -2.31% [at 6.97 µM], -0.288% [at 6.97 µM] and 1.67% [at 6.97 µM], respectively. The cytotoxicity in [2] was -2.97% [at 6.97 µM]. Also, the figures for the cytotoxicity increase in [4] and in assay [9] were -2.28% [at 6.97 µM] and -10% [at 6.97 µM], respectively. Besides, the activity change, negative = cytotoxicity in assay [5] is -0.344% [at 6.97 µM]. Further, in assay [6], the viability change, negative = cytotoxic was 1.5% [at 6.97 µM]. Besides, in [7], the max response is -0.328%. For the same compound, the activity change in [8] is -2.49% [at 6.97 µM, hits give high values].
For the compound `O=C1c2ccccc2C(=O)N1CO`, the outcome in assay [1], in [2], in [3], in assay [5], in assay [6] and in assay [10] was inactive. Besides, the Potency entry in assay [4], in [8] and in [9] was “inactive” in each case. Further, the max response in assay [7] is -6.25%.
As for `CCCCCC(=O)CC`, the result in assay [1], in assay [2], in assay [3], in assay [5], in assay [6] and in assay [10] was inactive. Besides, the Potency result in assay [4], in assay [8] and in assay [9] was “inactive” in each case. Besides, in assay [7], the max response is 19.7%.
Take `CCCCN(CCCC)CCCCCCN(CCCC)CCCC`: the call in assay [1], in assay [2], in [3], in [5], in [6] and in assay [10] was inactive. For the same compound, the Potency result in assay [4], in [8] and in [9] was “inactive” in each case. Also, the max response in assay [7] is -10.4%.
With `CN(C)c1ccncc1`, the call in assay [1], in assay [2], in [3], in assay [5], in assay [6] and in [10] was inactive. Also, the Potency entry in assay [4], in [8] and in [9] was “inactive” in each case. Besides, the max response in [7] is -16.5%.
Regarding `COC(=O)c1ccc(C(=O)O)cc1`, the result in [1], in assay [2], in assay [3], in [5], in [6] and in assay [10] was inactive. Moreover, the Potency result in assay [4], in [8] and in assay [9] was “inactive” in each case. The max response in assay [7] is 1.5%.
Take `CCCCCCCCCCCBr`: the compound was classed as inactive in assay [1], in assay [2], in assay [3], in assay [5], in assay [6] and in assay [10]. Besides, the Potency entry in assay [4], in assay [8] and in assay [9] was “inactive” each time. In addition, the max response in assay [7] is -3.54%.
`CC(C)(C)OC=O`: the compound was classed as inactive in assay [1], in [2], in assay [3], in [5], in [6] and in assay [10]. Further, the Potency entry in assay [4], in assay [8] and in assay [9] was “inactive” throughout. Besides, the max response in assay [7] was 8.37%.
Turning to `CCC(=O)OCCOc1ccccc1`, the outcome in [1], in assay [2], in [3], in assay [5], in assay [6] and in assay [10] was inactive. In addition, the Potency entry in assay [4], in [8] and in assay [9] was “inactive” throughout. The max response in [7] is 5.48%.
For `Cc1ccccc1C#N`, the compound was called inactive in assay [1], in assay [2], in assay [3], in assay [5], in assay [6] and in assay [10]. Besides, the Potency entry in assay [4], in assay [8] and in assay [9] was “inactive” each time. Besides, in assay [7], the max response is 7.55%.
As to `O=Cc1ccc(C(=O)O)cc1`, the call in assay [1], in assay [2], in assay [3], in assay [5], in assay [6] and in assay [10] was inactive. In addition, the Potency result in [4], in assay [8] and in assay [9] was “inactive” in each case. Further, the max response in assay [7] is 0.978%.
As for `CNCCc1ccccn1`, the compound was classed as inactive in [1], in [2], in assay [3], in assay [5], in assay [6] and in assay [10]. Also, the Potency entry in [4], in assay [8] and in assay [9] was “inactive” each time. In addition, the max response in [7] is -0.337%.
`Nc1ccc(C(=O)NCC(=O)O)cc1`: the outcome in assay [1], in assay [2], in assay [3], in assay [5], in assay [6] and in assay [10] was inactive. For the same compound, the Potency result in assay [4], in [8] and in [9] was “inactive” in each case. In assay [7], the max response is -0.411%.
